Measured values published in paper PMC5540273 (PLoS ONE, 2017).

What was measured:
Conditions in all cases: concentration: 1 μM, replicates: in singlicate; n = 1
PDPK1 = system: PDPK1
PFTAIRE2 = system: PFTAIRE2
PFTK1 = system: T1, PFTK1
T1 construct: gene CDK14

PHKG1 = system: PHKG1
PHKG2 = system: PHKG2
PIK3C2B = system: PIK3C2B
PIK3C2G = system: PIK3C2G
PIK3CA = system: PIK3CA
PIK3CB = system: PIK3CB
PIK3CD = system: PIK3CD
PIK3CG = system: PIK3CG
PIK4CB = system: T2, PIK4CB
T2 construct: gene PI4KB

PIKFYVE = system: PIKFYVE
PIM1 = system: PIM1
PIM2 = system: PIM2
PIM3 = system: PIM3
PIP5K1A = system: PIP5K1A
PIP5K1C = system: PIP5K1C
PIP5K2B = system: PIP5K2B
PIP5K2C = system: T3, PIP5K2C
T3 construct: gene PIP4K2C
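Further: KINOMEscan kinase panel screen.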

SMILES	%Inh (PDPK1) [%]	%Inh (PFTAIRE2) [%]	%Inh (PFTK1) [%]	%Inh (PHKG1) [%]	%Inh (PHKG2) [%]	%Inh (PIK3C2B) [%]	%Inh (PIK3C2G) [%]	%Inh (PIK3CA) [%]	%Inh (PIK3CB) [%]	%Inh (PIK3CD) [%]	%Inh (PIK3CG) [%]	%Inh (PIK4CB) [%]	%Inh (PIKFYVE) [%]	%Inh (PIM1) [%]	%Inh (PIM2) [%]	%Inh (PIM3) [%]	%Inh (PIP5K1A) [%]	%Inh (PIP5K1C) [%]	%Inh (PIP5K2B) [%]	%Inh (PIP5K2C) [%]
Cl.NS(=O)(=O)c1cccc(Nc2cc(-c3ccc(F)cc3)n[nH]2)c1 [GW824645]	0	24	9	0	0	0	0	11	0	0	0	26	0	0	8	0	3	59	0	0
CCn1c(-c2ccoc2)nc2cnccc21 [SB-733887]	0	15	0	0	0	6	0	0	0	0	0	20	3	0	0	36	11	0	0	32
CN1C(=O)C(Nc2ccccc2)=C(c2ccccc2)C1=O [SB-300079]	0	0	1	11	0	0	16	25	0	0	10	0	9	0	0	0	42	23	0	20
COc1ccc(Nc2nccc(N3CCC(NS(=O)(=O)c4ccc(NC(C)=O)cc4)C3)n2)cc1 (stereo not drawn) [GSK1379729]	9	17	20	18	0	7	6	4	0	27	11	14	11	0	0	0	0	49	9	62
COc1cccc(-n2cnc3c(N)ncnc32)c1 [SKF-97416]	0	0	0	34	0	0	34	21	32	54	44	41	41	20	14	24	2	13	0	0
COc1ccc(CNC(=O)NC2CCN(c3ccnc(Nc4ccc(F)cc4)n3)C2)cc1 (stereo not drawn) [GSK1379706]	0	0	1	7	0	0	0	2	0	8	7	17	0	12	0	0	44	63	20	54
Cc1nnc(-c2ccc3ncn(-c4ccc(S(C)=O)cc4)c3c2)o1 (stereo not drawn)	0	12	14	0	0	0	0	0	2	38	0	0	19	4	1	11	0	18	5	55
CCn1c(-c2nonc2N)nc2ccccc21 [SB-693162/GW549034]	0	0	17	21	16	0	0	0	62	0	0	29	0	0	0	8	23	8	0	0
COc1cc(OC)cc(-c2cc3cnc(N)nc3nc2NC(=O)NC(C)(C)C)c1	0	0	0	13	0	65	74	0	32	0	5	0	44	0	0	0	37	0	0	0
Nc1ncnc2c1ncn2-c1cccc(F)c1 [SKF-97560]	7	0	20	5	0	0	35	0	0	0	14	14	17	1	18	0	6	0	9	0
C[C@@H]1CC[C@H](C(=O)NC2CCCCC2)CN1c1cc(-c2ccc3c(N)n[nH]c3c2)nc(N)n1 [GSK2291363]	95.3	26	27	0	17	0	0	0	0	0	0	0	0	22	0	8	100	53	52	30
Nc1nccc2scc(-c3ccc4c(c3)CCN4C(=O)Cc3ccccc3)c12 [GSK2576924]	19	25	23	0	12	5	0	0	0	4	5	20	0	20	0	3	3	29	15	13
COc1cc(Nc2ccnc3ccc(C(F)(F)F)cc23)cc(OC)c1OC [GW577382]	32	8	0	3	0	0	0	0	0	0	0	0	0	2	0	0	0	54	10	50
Nc1nc(N)c2nc(-c3ccccc3)[nH]c2n1 [SKF-12778]	14	6	9	0	0	0	68	6	0	21	8	19	12	0	5	0	0	47	8	35
Cc1nc(N(C)[C@H]2CN(C(=O)CC#N)CC[C@H]2C)c2cc[nH]c2n1	0	0	0	0	13	0	10	0	0	12	0	0	2	0	0	0	0	0	0	0
CCC(=O)c1c(-c2ccccc2)c2cc(Cl)ccc2c(=O)n1Cc1cc(S(C)(=O)=O)n(CC(F)F)n1	0	0	0	0	7	0	0	0	16	0	0	0	0	0	0	0	2	9	0	0
COC(=O)c1c(-c2ccccc2)c2cc(Br)ccc2c(=O)n1Cc1ccc(S(C)(=O)=O)cc1	0	7	0	24	13	7	11	7	28	0	1	5	0	9	14	9	19	0	23	0
CCc1nc(-c2cccc(C)c2)c(-c2ccncc2)s1	1	0	14	0	9	0	3	0	4	0	0	0	39	17	0	29	0	36	19	25
Nc1n[nH]c2ncc(-c3ccccc3)cc12 [SB-517081]	0	7	10	0	0	3	0	0	0	0	0	0	0	12	0	0	0	38	9	23
Nc1ncnc2c1ncn2-c1ccc(Cl)cc1 [AH2635]	0	0	17	0	0	0	0	0	0	0	47	0	0	0	0	0	17	57	10	23
Nc1n[nH]c2nnc(-c3ccccc3)c(-c3ccccc3)c12 [GW554060]	3	8	19	5	0	0	0	0	47	8	0	0	12	0	0	0	11	47	14	14
